Most compounds without a hit are left out; they make up all but 15% or so of the library.
Pf growth 96h – P. falciparum growth inhibition at 96 hours | P. falciparum luciferase reporter growth, 96 h | 6.9% of 320,000 active | Potency, µM (highest dose often 28.7 µM), for the others: at the top dose activity change, negative = inhibition, actives largely listed as inhibitors; further: potency means the concentration at half of the fitted maximal effect; on the % scale 0 is the no-effect control and ±100 the full control effect
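Erythrocytes infected with luciferase-expressing P. falciparum were dispensed at 2% hematocrit and 0.05% parasitemia (final), then incubated with compounds 96 hours at 37 C in 5% CO2. Luminescence after detection reagent addition reported growth.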
HCMV antiviral – human cytomegalovirus inhibition | HFF cells, HCMV-luciferase reporter, 72 h; active compounds read low | activity change, negative = inhibition, % at 57.5 µM | 4.5% of 410,000 active | AID 1259415; in the data active means activity change below about -60%; inconclusive means no clear call, values can overlap the other calls; inactive means above about -39%; further: on the % scale 0 is the no-effect control and ±100 the full control effect
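Two compound doses tested in HFFs infected with HCMV-luciferase, MOI 1 PFU/cell, 72 h at 37C. Lysate luminescence read with OneGlo; data normalized against buffer-only and 10uM Salinomycin inhibitor controls.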
Sm TGR inh – S. mansoni TGR enzyme inhibition; Q962Y6; purified TGR, DTNB reduction, TNB absorbance 405 nm; Potency, µM (doses to about 114 µM), without a hit: at the highest dose activity change, negative = inhibition, hits mostly inhibitors; 3% of 360,000 active; AID 485364; further: potency means the concentration at half of the fitted maximal effect; on the % scale 0 is the no-effect control and ±100 the full control effect; nearly all actives have a fitted effect of over 60% in size
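TGR 20 nM + NADPH 100 uM (dispensed conc.), cpd preinc 15 min RT; start with NADPH (500 uM addition) then DTNB (15 mM addition). Kinetic TNB absorbance, 405 nm filter. Four-parameter Hill fit across titration.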
HCV inh – HCV inhibition; AID 651820; Huh7.5.1 HCVcc-Cre infection, luciferase reporter, 44 h; Potency, µM (highest dose often 41.8 µM), without a hit: top-dose activity change, negative = inhibition, actives largely listed as inhibitors; 3.4% of 340,000 active; further: potency means the concentration at half of the fitted maximal effect; on the % scale 0 is the no-effect control and ±100 the full control effect
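After 44 h co-culture of compound, cells and HCVcc-Cre (~0.5 moi), substrate is added for 15 min at room temperature and luciferase measured over 15 sec. Cells were seeded at 1,000/well and pre-cultured 4 h.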
Pf growth 48h – P. falciparum growth inhibition at 48 hours (one generation). 5.9% of 310,000 active. AID 504832. Potency, µM (top dose mostly 28.7 µM), without a hit: at the highest dose activity change, negative = inhibition, usual class: inhibitors. P. falciparum luciferase growth in erythrocytes, 48 h; further: potency means the concentration at half of the fitted maximal effect; on the % scale 0 is the no-effect control and ±100 the full control effect
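Compounds are pin-transferred into medium, infected erythrocytes (2% hematocrit, 0.1% parasitemia final) are added, and plates sit one parasite generation at 37 C in 5% CO2. Detection reagent is then added and luminescence measured.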
SARS PLpro yeast – blocks SARS-CoV papain-like protease in a yeast assay. 0.19% of 330,000 active. Potency, µM (titrated, usually from 32.9 µM), for the others: at the highest dose activity, positive = growth rescue, actives largely listed as activators. S. cerevisiae expressing SARS-CoV PLpro, growth rescue. AID 485353; calls by dose curve; further: potency means the concentration at half of the fitted maximal effect; 0% is about no effect; nearly all actives have a fitted effect of over 55% in size
Active calls of the source: *; [ ] = another dose, or the depositor's remark. Unless noted, the call rests on the fitted dose curve; in most records, active means well fitted curve in the direction sought with a large enough effect; inconclusive means small, poorly fitted or top-dose-only effect, or another doubt; inactive means no such curve, though single readings can be large; an effect the other way counts as inactive or inconclusive.

Results for Cc1ccc(NS(=O)(=O)c2ccc(NC(=O)c3ccc(Br)o3)cc2)c(C)c1 ?
Pf growth 96h: -18.7%; HCMV antiviral: -30.9; Sm TGR inh: -0.9%; HCV inh: 12.6µM*; Pf growth 48h: inconclusive; SARS PLpro yeast: 0.7%

What do the screens show for `COc1cc(NC(=O)Nc2ccccc2)c(OC)cc1NC(=O)CN1CCCCC1`?
HCMV antiviral: -3.2; Sm TGR inh: -6.6%; HCV inh: 11.2µM*; Pf growth 48h: inconclusive; SARS PLpro yeast: 0.8%

Results for COc1ccccc1N(C(=O)CNC(=O)c1ccco1)C(C(=O)NCC1CCCO1)c1ccccc1 (centres undefined) ?
Pf growth 96h: 25.9%; HCMV antiviral: -32.3; Sm TGR inh: -5.3%; HCV inh: -11.6%; Pf growth 48h: 14.0%; SARS PLpro yeast: 2.9%

How did c1ccc(Cn2ccnc2C2OCCO2)cc1 do in these assays?
HCMV antiviral: -27.0

What do the screens show for `O=C(CCCOc1ccccc1)Nc1ccc(Cl)cn1`?
Pf growth 96h: 74.3%; HCMV antiviral: -65.1*; Sm TGR inh: 7.6%; HCV inh: inconclusive; Pf growth 48h: 20.4%; SARS PLpro yeast: -0.6%

Results for NC(=S)NN=C1CCCCCCCCCC1 ?
HCMV antiviral: -39.3; HCV inh: 11.2µM*

Results for OC[C@H]1OC(O)[C@H](O)[C@@H]1O (some centres undefined) ?
Pf growth 96h: 12.5%; HCMV antiviral: -3.3; Sm TGR inh: -17.8%; HCV inh: 9.6%; Pf growth 48h: inconclusive

Results for COc1ccc(N(CCCN2C(=O)c3cccc4cccc(c34)C2=O)C(=O)c2cccnc2)cc1 ?
Pf growth 96h: -24.3%; HCMV antiviral: 2.7; Sm TGR inh: 7.6%; HCV inh: inconclusive; Pf growth 48h: inconclusive; SARS PLpro yeast: -0.2%

Results for CCCCC[C@@H](C)N1C[C@H](COCc2ccccc2)Oc2cc(N3CCC[C@@H]3COC)ccc2S1(=O)=O ?
HCMV antiviral: 34.7

Results for CCOc1ccc(CCNC(=O)c2c(C)oc3ncnc(N4CCOCC4)c23)cc1 ?
HCMV antiviral: -21.5; Sm TGR inh: -1.1%

Results for COc1cccc(Oc2ccc(C(F)(F)F)cc2NC(=O)CCc2nc3ccccc3c(=O)[nH]2)c1 ?
Pf growth 96h: 1.65µM*; HCMV antiviral: 108.1; Sm TGR inh: 1.6%; HCV inh: inconclusive; Pf growth 48h: 5.86µM*; SARS PLpro yeast: 9.1%

What do the screens show for `Cc1ccc(C(=O)N/N=C/c2ccoc2)cc1C`?
Pf growth 96h: -18.8%; HCMV antiviral: -18.4; Sm TGR inh: -6.9%; HCV inh: -2.3%; Pf growth 48h: 6.4%; SARS PLpro yeast: -7.6%

How did O=C(NCc1ccccc1)C1=C[C@@H](c2ccccc2)C[C@@H](OCc2ccc(CO)cc2)O1 do in these assays?
Pf growth 96h: 9.28µM*; HCMV antiviral: 9.9; Sm TGR inh: 50.1µM*; HCV inh: inconclusive; Pf growth 48h: inconclusive; SARS PLpro yeast: -3.2%

Results for COc1cc(S(=O)(=O)NCc2ccncc2)c(OC)cc1Cl ?
Pf growth 96h: -83.7%[5.75 µM]; HCMV antiviral: -79.1*; Sm TGR inh: 5.9%; HCV inh: inconclusive; Pf growth 48h: -20.0%; SARS PLpro yeast: 0.8%

Results for Cc1ccc(Sc2ccc(NC(=O)CCN3C(=O)NC4(CCCC4)C3=O)cc2)c(C)c1 ?
Pf growth 96h: -19.1%; HCMV antiviral: 0.0; Sm TGR inh: 3.8%; HCV inh: 3.98µM*; Pf growth 48h: inconclusive; SARS PLpro yeast: 14.5%
